Experimental findings from PubChem BioAssay (NCATS) are described below.

The target of test [1] is Retinaldehyde dehydrogenase 3 (Homo sapiens) (UniProt P47895). Nature of the test: qHTS for Inhibitors of the Aldehyde Dehydrogenase Family (ALDH1A3) Confirmatory screens (AID 2061311). Note: nearly all actives have a fitted effect of over 60% in size. Note: potency is the fitted concentration of half-maximal effect. On the technique in general: In qHTS, concentration-response curves come from the screen itself.
Test [2] addresses Retinal dehydrogenase 2 (Homo sapiens) (UniProt O94788). Nature of the test: qHTS for Inhibitors of the Aldehyde Dehydrogenase Family (ALDH1A2) Confirmation screens (AID 2061314). Note: nearly all actives have a fitted effect of over 65% in size. Note: potency is the fitted concentration of half-maximal effect.
Test [3] concerns the target Retinaldehyde dehydrogenase 3 (Homo sapiens) (UniProt P47895). In words: qHTS for Inhibitors of the Aldehyde Dehydrogenase Family (ALDH1A3) Primary screen (AID 2061315).
The target in test [4] is Aldehyde dehydrogenase 1A1 (Homo sapiens) (UniProt P00352). Nature of the test: qHTS for Inhibitors of the Aldehyde Dehydrogenase Family (ALDH1A1) Confirmatory screens (AID 2061316). Note: nearly all actives have a fitted effect of over 65% in size. Note: potency is the fitted concentration of half-maximal effect.

Results filed as inconclusive are left out. The source made the active and inactive calls. Calls come from the whole dose curve; as a rule, active = well fitted inhibition curve with a large enough effect; inconclusive = small, poorly fitted or top-dose-only effect; inactive = no such curve, though single readings can be large or run the other way.

As to `N#Cc1cccc(C(=O)Nc2ccc([C@H]3OCC(=O)N(C4CCOCC4)[C@@H]3CO)cc2)c1`, the Potency entry in test [1] is “inactive”.

Consider `O=C1Cc2cc(S(=O)(=O)N3CCN(c4ccc(Br)cc4)CC3)ccc2N1`, for which the Potency result in test [1] and in test [3] was “inactive” in each case. In addition, the Potency in test [2] was 20.6 µM (active).

`Nc1nc2c(s1)C(c1ccccc1Cl)CC(=O)N2` (stereo not drawn): in test [1], the Potency was 5.65 µM (active). Besides, in test [3], the Potency result is “inactive”.

Turning to `Cc1csc(CNc2ncnc3cc(-c4ccc5c(c4)OCO5)ccc23)n1`, the Potency in test [1] is 7.94 µM (active); in test [4] it was 11.3 µM (active). Besides, in test [3], the Potency entry was “inactive”.

For `CC(C)(C)C(=O)N1CCN(c2cccc(Nc3nn4c(=O)c5ccccc5nc4s3)c2)CC1`, the Potency is 28.3 µM (active) in test [1], 25.2 µM (active) in test [2] and 7.98 µM (active) in test [4]. For the same compound, in test [3], the Potency result is “inactive”.

On to `COc1ccc(-c2ccc(C)cc2)cc1CC(=O)N(C)C(C)c1ccco1` (stereo not drawn), for which the Potency in test [1] was 2.01 µM (active); in test [2], 6.31 µM (active); in test [4], 11.3 µM (active).

For `Oc1cc(-c2cccnc2)cc2cccnc12`, the Potency in test [1] was 4.49 µM (active). Further, the Potency result in test [2] and in test [3] was “inactive” each time.

In the case of `S=C(NCCCc1cnc[nH]1)NCCCN(Cc1ccccc1)c1ccc(Br)cn1`, the Potency entry in test [1] and in test [3] was “inactive” throughout.

Consider `COc1ccc(C(=O)c2ccc(-c3no[n+]([O-])c3C#N)cc2)cc1`, for which the Potency in test [1] was 2.51 µM (active); in test [2] it was 12.6 µM (active); in test [4] it was 5.65 µM (active). In test [3], the Potency result was “inactive”.

Consider `O=C(c1ccccc1O)N(Cc1ccco1)Cc1ccco1`, for which the figures for the Potency in test [1] and in test [2] were 12.7 µM (active) and 11.3 µM (active), respectively. For the same compound, the Potency result in test [3] is “inactive”.

For the compound `Cc1ccc(-c2ccnc(N3CCC(C(N)=O)CC3)n2)cc1`, the Potency in test [1] is 5.04 µM (active). Moreover, the Potency entry in test [3] was “inactive”.

For `FC(F)(F)c1ccccc1-c1nc(NCc2ccc(-c3ccccc3)cc2)c2ccccc2n1`, the Potency in test [1] was 3.57 µM (active). Moreover, the Potency entry in test [3] and in test [4] was “inactive” throughout.
